According to the supplement of paper PMC7366291:
Structures can show the parent of a compound that is named as a salt. ± gives the standard deviation or the standard deviation of the averaged measurements.

How the values were obtained:
Settings in all cases: 25 µM; exposure: 24-48 hpf
[1] = system: Danio rerio Tg(wt1b:EGFP) embryo, pronephros; assay: glomerular separation, fold change vs DMSO control; higher = glomeruli further apart (abnormal)
In short: (§1)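 Dechorionated Tg(wt1b:EGFP) zebrafish embryos were incubated at 28.5°C from 24 to 48 hpf with 25 μM compound in HEPES-buffered E3 containing 0.5% DMSO and 0.003% PTU. Distances and angles between 16 manually set points on maximum projections of dorsal pronephros images were measured in Fiji, with values over 2 SD from the feature mean excluded. Each feature is a fold change relative to the mean of same-day DMSO-treated embryos.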

[2] = system: Danio rerio Tg(wt1b:EGFP) embryo, pronephros; assay: glomerular width (mean of left and right), fold change vs DMSO control; higher = wider glomerulus
In short: as §1

[3] = system: Danio rerio Tg(wt1b:EGFP) embryo, pronephros; assay: fraction of imaged embryos annotated as normal kidney; higher = less nephrotoxic; extreme values may be limits of the assay
In short: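 Dechorionated Tg(wt1b:EGFP) zebrafish embryos were incubated with 25 μM compound in 0.5% DMSO, 5 mM HEPES-buffered E3 and 0.003% PTU from 24 to 48 hpf at 28.5°C. Pronephroi were then imaged by widefield fluorescence, and the fraction of embryos per treatment assigned by hand to the normal-kidney category is given.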

[4] = system: Danio rerio Tg(wt1b:EGFP) embryo, pronephros; assay: pronephric angle neck segment to proximal convoluted tubule (mean of left and right), fold change vs DMSO control; higher = larger pronephric angle
In short: as §1

**Q.** How did the glomerular separation [1] turn out when `NC(Cc1cc(I)c(Oc2cc(I)c(O)c(I)c2)c(I)c1)C(=O)O` (centres undefined) [Thyroxine (L)] was run?
**A.** 1.12 ± 0.3

**Q.** What about the glomerular width [2] of the same molecule?
**A.** 1.07 ± 0.046

**Q.** And the “fraction of imaged embryos annotated as normal kidney” value (from here on “fraction of imaged embryos annotated”) [3]?
**A.** 0.75

**Q.** And the “pronephric angle neck segment” value [4]?
**A.** 1.02 ± 0.029

**Q.** What does the source list for `CCc1c(C)[nH]c2c1C(=O)C(CN1CCOCC1)CC2` (centres undefined) [Molindone hydrochloride]?
**A.** glomerular separation [1]: 0.897 ± 0.23; glomerular width [2]: 1 ± 0.018; fraction of imaged embryos annotated as normal kidney [3]: 0.833; pronephric angle neck segment [4]: 0.956 ± 0.0018

**Q.** How did the glomerular separation [1] turn out when `CCCCNc1c(C(=O)OCC)c(C)nc2c1cnn2CC` [Tracazolate hydrochloride] was run?
**A.** 1.18 ± 0.63

**Q.** And the glomerular width [2]?
**A.** 0.929 ± 0.072

**Q.** And the “fraction of imaged embryos annotated” value [3]?
**A.** 0.917

**Q.** And the “pronephric angle neck segment” value [4]?
**A.** 1.06 ± 0.015

**Q.** With `N[C@@H](Cc1ccc(O)c(O)c1)C(=O)O` [Levodopa] as the molecule, how does the glomerular separation [1] read?
**A.** 1.02 ± 0.31

**Q.** And the glomerular width [2]?
**A.** 1.06 ± 0.048

**Q.** What about the “fraction of imaged embryos annotated” value [3] of the same molecule?
**A.** 0.917

**Q.** What about the “pronephric angle neck segment” value [4] of the same molecule?
**A.** 0.972 ± 0.018

**Q.** What does the source list for `CC(=O)Nc1c(I)c(NC(C)=O)c(I)c(C(=O)O)c1I` [Diatrizoic acid dihydrate]?
**A.** glomerular separation [1]: 1.34 ± 0.56; glomerular width [2]: 1.03 ± 0.016; fraction of imaged embryos annotated as normal kidney [3]: 0.583; pronephric angle neck segment [4]: 1.05 ± 0.033

**Q.** With `CC(=O)OC(C)C[N+](C)(C)C` (centres undefined) [Methacholine chloride] as the molecule, how does the glomerular separation [1] read?
**A.** 0.765 ± 0.28

**Q.** And the glomerular width [2]?
**A.** 1.08 ± 0.0033

**Q.** What about the “fraction of imaged embryos annotated” value [3] of the same molecule?
**A.** 0.833

**Q.** And the “pronephric angle neck segment” value [4]?
**A.** 0.972 ± 0.011

**Q.** What does the source list for `COc1ccc(C2CNC(=O)C2)cc1OC1CCCC1` (centres undefined) [Rolipram]?
**A.** glomerular separation [1]: 0.895 ± 0.31; glomerular width [2]: 0.955 ± 0.023; fraction of imaged embryos annotated as normal kidney [3]: 0.833; pronephric angle neck segment [4]: 1.08 ± 0.086

**Q.** For `Cc1ncc([N+](=O)[O-])n1CCO` [Metronidazole], which glomerular separation [1] is on record?
**A.** 1.1 ± 0.31

**Q.** And the glomerular width [2]?
**A.** 0.928 ± 0.084

**Q.** What about the “fraction of imaged embryos annotated” value [3] of the same molecule?
**A.** 0.917

**Q.** And the “pronephric angle neck segment” value [4]?
**A.** 0.884 ± 0.061

**Q.** What does the source list for `NCc1ccc(S(N)(=O)=O)cc1` [Mafenide hydrochloride]?
**A.** glomerular separation [1]: 0.887 ± 0.27; glomerular width [2]: 1.09 ± 0.019; fraction of imaged embryos annotated as normal kidney [3]: 0.833; pronephric angle neck segment [4]: 0.9512 ± 0.0031

**Q.** For `CN1[C@@H]2CC[C@H]1C[C@@H](OC(c1ccccc1)c1ccccc1)C2` [Benztropine mesylate], which glomerular separation [1] is on record?
**A.** 0.821 ± 0.18

**Q.** And the glomerular width [2]?
**A.** 1 ± 0.025

**Q.** And the “fraction of imaged embryos annotated” value [3]?
**A.** 0.833

**Q.** What about the “pronephric angle neck segment” value [4] of the same molecule?
**A.** 1.04 ± 0.011

**Q.** How did the glomerular separation [1] turn out when `C[C@]12C=CC(=O)C=C1CC[C@@H]1[C@@H]2C(=O)C[C@@]2(C)[C@H]1CC[C@]2(O)C(=O)CO` [Prednisone] was run?
**A.** 1.19 ± 0.48

**Q.** And the glomerular width [2]?
**A.** 0.972 ± 0.03

**Q.** What about the “fraction of imaged embryos annotated” value [3] of the same molecule?
**A.** 0.833

**Q.** What about the “pronephric angle neck segment” value [4] of the same molecule?
**A.** 1.08 ± 0.065

**Q.** Which results are given for `C=CCOC(Cn1ccnc1)c1ccc(Cl)cc1Cl` (centres undefined) [Enilconazole]?
**A.** glomerular separation [1]: 0.575 ± 0.22; glomerular width [2]: 1.12 ± 0.024; fraction of imaged embryos annotated as normal kidney [3]: 1; pronephric angle neck segment [4]: 1.1 ± 0.062

**Q.** What does the source list for `Oc1ncnc2[nH]ncc12` [Allopurinol]?
**A.** glomerular separation [1]: 0.837 ± 0.22; glomerular width [2]: 0.984 ± 0.018; fraction of imaged embryos annotated as normal kidney [3]: 0.75; pronephric angle neck segment [4]: 0.9723 ± 0.0072

**Q.** Which results are given for `CN(C)CCN1C(=O)c2ccccc2N(C)c2ccccc21` [Dibenzepine hydrochloride]?
**A.** glomerular separation [1]: 1.21 ± 0.68; glomerular width [2]: 1.08 ± 0.047; fraction of imaged embryos annotated as normal kidney [3]: 0.75; pronephric angle neck segment [4]: 0.967 ± 0.086

**Q.** What does the source list for `CN(C)[C@@H]1C(O)=C(C(N)=O)C(=O)[C@@]2(O)C(O)=C3C(=O)c4c(O)ccc(Cl)c4[C@@](C)(O)[C@H]3C[C@@H]12` [Chlortetracycline hydrochloride]?
**A.** glomerular separation [1]: 1.18 ± 0.35; glomerular width [2]: 1.04 ± 0.012; fraction of imaged embryos annotated as normal kidney [3]: 0.583; pronephric angle neck segment [4]: 0.9692 ± 0.0065

**Q.** Which results are given for `NC(=O)NC1NC(=O)NC1=O` (centres undefined) [Allantoin]?
**A.** glomerular separation [1]: 0.881 ± 0.25; glomerular width [2]: 0.9104 ± 0.001; fraction of imaged embryos annotated as normal kidney [3]: 0.917; pronephric angle neck segment [4]: 0.981 ± 0.024

**Q.** For `CSc1ccc2c(c1)N(CCC1CCCCN1C)c1ccccc1S2` (centres undefined) [Thioridazine hydrochloride], which glomerular separation [1] is on record?
**A.** 1.12 ± 0.33

**Q.** And the glomerular width [2]?
**A.** 1.03 ± 0.047

**Q.** What about the “fraction of imaged embryos annotated” value [3] of the same molecule?
**A.** 0.75

**Q.** What about the “pronephric angle neck segment” value [4] of the same molecule?
**A.** 0.9994 ± 0.0046

**Q.** How did the glomerular separation [1] turn out when `CC1=C(C(=O)O)N2C(=O)[C@@H](NC(=O)[C@H](N)c3ccc(O)cc3)[C@H]2SC1` [Cefadroxil] was run?
**A.** 1.23 ± 0.49

**Q.** And the glomerular width [2]?
**A.** 1.08 ± 0.042

**Q.** And the “fraction of imaged embryos annotated” value [3]?
**A.** 0.833

**Q.** And the “pronephric angle neck segment” value [4]?
**A.** 0.923 ± 0.049

**Q.** What does the source list for `COc1cccc(N(C)C(=S)Oc2ccc3c(c2)CCCC3)n1` [Liranaftate]?
**A.** glomerular separation [1]: 1.14 ± 0.62; glomerular width [2]: 1.025 ± 0.0045; fraction of imaged embryos annotated as normal kidney [3]: 0.667; pronephric angle neck segment [4]: 1.06 ± 0.033

**Q.** Which results are given for `NS(=O)(=O)c1cc2c(cc1Cl)N=CNS2(=O)=O` [Chlorothiazide]?
**A.** glomerular separation [1]: 0.855 ± 0.11; glomerular width [2]: 1.07 ± 0.043; fraction of imaged embryos annotated as normal kidney [3]: 0.75; pronephric angle neck segment [4]: 0.99 ± 0.057

**Q.** What does the source list for `CN1[C@@H]2CC[C@H]1C[C@@H](OC(=O)c1c[nH]c3ccccc13)C2` [Tropisetron hydrochloride]?
**A.** glomerular separation [1]: 1.8 ± 0.91; glomerular width [2]: 1.02 ± 0.051; fraction of imaged embryos annotated as normal kidney [3]: 0.667; pronephric angle neck segment [4]: 1.06 ± 0.067

**Q.** Which results are given for `O=C(CCCN1CC=C(n2c(=O)[nH]c3ccccc32)CC1)c1ccc(F)cc1` [Droperidol]?
**A.** glomerular separation [1]: 1.38 ± 0.42; glomerular width [2]: 0.84901 ± 0.00078; fraction of imaged embryos annotated as normal kidney [3]: 0.667; pronephric angle neck segment [4]: 1.04 ± 0.046

**Q.** Which results are given for `CO[C@H]1/C=C/O[C@@]2(C)Oc3c(C)c(O)c4c(O)c(c(/C=N/N5CCN(C6CCCC6)CC5)c(O)c4c3C2=O)NC(=O)/C(C)=C\C=C\[C@H](C)[C@H](O)[C@@H](C)[C@@H](O)[C@@H](C)[C@H](OC(C)=O)[C@@H]1C` [Rifapentine]?
**A.** glomerular separation [1]: 0.895 ± 0.2; glomerular width [2]: 0.985 ± 0.066; fraction of imaged embryos annotated as normal kidney [3]: 0.909; pronephric angle neck segment [4]: 1.1 ± 0.094

**Q.** What does the source list for `Cc1cn([C@H]2C[C@H](N=[N+]=[N-])[C@@H](CO)O2)c(=O)[nH]c1=O` [Zidovudine, AZT]?
**A.** glomerular separation [1]: 1 ± 0.41; glomerular width [2]: 1.06 ± 0.08; fraction of imaged embryos annotated as normal kidney [3]: 1; pronephric angle neck segment [4]: 0.991 ± 0.018

**Q.** For `O=C(O)/C=C/c1ccc(Cn2ccnc2)cc1` [Ozagrel hydrochloride], which glomerular separation [1] is on record?
**A.** 1.04 ± 0.32

**Q.** What about the glomerular width [2] of the same molecule?
**A.** 1.01 ± 0.032

**Q.** What about the “fraction of imaged embryos annotated” value [3] of the same molecule?
**A.** 0.833

**Q.** And the “pronephric angle neck segment” value [4]?
**A.** 0.98 ± 0.011

**Q.** For `COc1ccccc1N1CCN(CCCNc2cc(=O)n(C)c(=O)n2C)CC1` [Urapidil hydrochloride], which glomerular separation [1] is on record?
**A.** 1.09 ± 0.36

**Q.** And the glomerular width [2]?
**A.** 0.969 ± 0.025

**Q.** What about the “fraction of imaged embryos annotated” value [3] of the same molecule?
**A.** 0.917

**Q.** What about the “pronephric angle neck segment” value [4] of the same molecule?
**A.** 1.02 ± 0.025
